Screening data: PubChem BioAssay, National Center for Advancing Translational Sciences (NCATS)
This is a sample that favours compounds with a hit; in the whole collection about 0.9% have one here.
gsp agonist: agonists of gsp mutant (McCune-Albright syndrome); gsp mutant cells, cAMP HTRF, 30 min; Potency, µM (highest dose often 76.9 µM), without a hit: top-dose activation (cAMP increase), actives largely listed as activators; actives 0.13% (n = 340,000); AID 624287; active = well fitted activation curve with a large enough effect; inconclusive = small, poorly fitted or top-dose-only effect, or another doubt; inactive = no such curve, though single readings can be large or run the other way; cell line not stated here;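 note: phosphodiesterase inhibitor Ro 20-1724 added with compounds to block cAMP breakdown; potency is the fitted concentration of half-maximal effect; nearly all actives have a fitted effect of over 60% in size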
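Cells stably selected in G418 were plated at 2000/well, grown 16-24 hr, then given compounds in DMSO with the PDE inhibitor […] (300 uM solution added) for 30 min at 37C; cAMP was read by HTRF.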
RXFP1 antag: antagonists of human relaxin receptor RXFP1. AID 1259400. activity change, negative = inhibition, % at 57.5 µM. actives 0.59% (n = 350,000). HEK293-RXFP1, relaxin-stimulated cAMP HTRF, 30 min; active compounds read low. Q9HBX9;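 active = activity change of -60% or lower, but not beyond a set lower limit; inconclusive = change between -60% and -40%, or beyond the set limit; inactive = change above -40%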; note: % is set by controls: 0 for no effect and ±100 for the full control effect
Target sequence (Q9HBX9 whole entry, looked up): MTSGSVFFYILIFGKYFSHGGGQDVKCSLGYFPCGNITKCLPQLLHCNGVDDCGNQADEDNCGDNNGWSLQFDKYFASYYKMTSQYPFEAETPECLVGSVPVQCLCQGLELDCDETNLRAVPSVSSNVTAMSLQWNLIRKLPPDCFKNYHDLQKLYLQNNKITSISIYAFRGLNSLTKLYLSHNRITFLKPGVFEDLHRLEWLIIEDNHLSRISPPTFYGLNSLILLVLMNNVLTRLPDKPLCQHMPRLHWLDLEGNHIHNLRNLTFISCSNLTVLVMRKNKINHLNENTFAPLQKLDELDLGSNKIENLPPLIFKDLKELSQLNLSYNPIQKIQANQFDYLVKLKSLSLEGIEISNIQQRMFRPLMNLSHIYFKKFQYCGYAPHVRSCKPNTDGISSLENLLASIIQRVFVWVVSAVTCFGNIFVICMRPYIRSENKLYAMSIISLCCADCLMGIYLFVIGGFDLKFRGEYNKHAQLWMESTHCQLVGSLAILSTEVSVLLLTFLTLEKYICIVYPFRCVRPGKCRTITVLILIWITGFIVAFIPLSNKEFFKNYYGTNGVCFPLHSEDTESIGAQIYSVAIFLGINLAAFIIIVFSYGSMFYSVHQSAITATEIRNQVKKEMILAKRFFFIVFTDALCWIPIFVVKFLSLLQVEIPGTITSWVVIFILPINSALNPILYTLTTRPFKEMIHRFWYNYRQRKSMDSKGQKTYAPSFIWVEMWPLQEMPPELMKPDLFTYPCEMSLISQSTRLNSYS
gsp antagonist: antagonizes gsp, the McCune-Albright syndrome mutation. Potency, µM (titrated, usually from 76.9 µM), for the others: at the top dose activity change, negative = inhibition, most hits filed as inhibitors. AID 624288. gsp-mutant cells, cAMP HTRF, 30 min. actives 0.4% (n = 340,000); calls by dose curve; cell line not stated here;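 note: intracellular cAMP measured with PDE inhibitor Ro 20-1724 present during compound exposure; potency is the fitted concentration of half-maximal effect; % is set by controls: 0 for no effect and ±100 for the full control effect; nearly all actives have a fitted effect of over 65% in size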
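HTRF cAMP measurement after 30 min RT detection following 30 min, 37C compound treatment alongside […] (added as 300 uM solution) in G418-selected cells seeded at 2000/well and grown 16–24 h.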
RXFP1 agonist: agonists of human relaxin receptor RXFP1; HEK293T-RXFP1 cAMP TR-FRET, 30 min; response scale: percent of porcine relaxin response, buffer zero; actives 0.3% (n = 370,000); Q9HBX9; Potency, µM (series often up to 57.5 µM), inactives show at the top dose activation, hits mostly activators; active = well fitted activation curve with a large enough effect; inconclusive = small, poorly fitted or top-dose-only effect; note: potency is the fitted concentration of half-maximal effect; % is set by controls: 0 for no effect and ±100 for the full control effect; nearly all actives have a fitted effect of over 60% in size
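HEK293 cells stably expressing RXFP1, treated 30 min at 37C with compounds plus PDE4 inhibitor Ro 20174; cAMP measured by HTRF TR-FRET. Normalized to buffer and 29 nM porcine relaxin; EC50 by Hill fit.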
* hit, by the source's call; u = inconclusive; x = no result shown; [ ] = another dose, or the depositor's remark.

SMILES | gsp agonist | RXFP1 antag | gsp antagonist | RXFP1 agonist
Cc1ccc(-n2ncc(C(=O)N3CCN(c4cccc(C)c4C)CC3)c2C2CCNCC2)c(C)c1 | x | x | x | 0%
CCOC(=O)c1sc(=S)[nH]c1C | u | -8 | 8% | x
COc1ccc(C(=O)CCC(=O)N2CCN(c3cccc(Cl)c3)CC2)cc1 | u | -12 | 35µM* | 1%
COc1ccccc1NC(=O)c1ccc(-c2nn(C)c(=O)c3ccccc23)cc1 | 1%[15.4 µM] | -34 | 40µM* | 0%
C=C(CN(C)C)C(=O)c1ccc(C)cc1C | 27% | -81* | 50µM* | x
CCc1nonc1NC(=O)c1oc2cc(C)c(C)cc2c1C | -3% | 12 | 1% | -2%
O=C(CCCn1c(=S)[nH]c2cc3c(cc2c1=O)OCO3)N1CCN(c2ccc(Cl)cc2)CC1 | -30% | -116* | -9% | 2%
O=C(CCNC(=O)N1CC(=O)Nc2ccccc21)NCc1cccc(Cl)c1 | 10% | -92* | 8% | 0%
Cc1ccc(/C=N/n2c(-c3cccnc3)n[nH]c2=S)s1 | -20% | 10 | 7.9µM* | 0%
COc1ccc2oc(=O)c(-c3csc(Nc4ccc(O)cc4)n3)cc2c1 | 0% | -39 | 25µM* | -3%
CCOC(=O)N1CCN(c2ncnc3nc[nH]c23)CC1 | 20µM* | x | -1% | 7%
Cc1nn(CCCC(=O)NCc2ccccc2)c(=O)c2nccn12 | u | 20 | 9% | 28µM*
Nc1ccc([N+](=O)[O-])c(C(F)(F)F)c1 | x | 16 | x | x
Cc1ccc(S(=O)(=O)Nc2ccccc2-c2ccccc2NS(=O)(=O)c2ccc(C)cc2)cc1 | -3% | -16 | 40µM* | -4%
CCOc1ccc(/C(O)=C2/C(=O)C(=O)N(CCCN3CCOCC3)C2c2ccc(C)cc2)cc1C (centres undefined) | 39% | -1 | 11µM* | 27%
O=C(Nc1ccccc1C(=O)O)c1ccc(NC(=O)c2ccc(Br)o2)cc1 | 22% | -37 | 35µM* | -2%
O=C1/C(=C/c2ccc([N+](=O)[O-])cc2)Oc2cc(O)ccc21 | 1%[15.4 µM] | -6 | 22µM* | -1%
CCCCCOc1ccccc1CN1C(=O)C(=O)c2cc(C)ccc21 | x | u | x | 1%
CCCOc1ccc(-c2nc3ccccc3c(=O)o2)cc1 | x | x | x | 0%
COCCn1ccc2c(OCC(=O)Nc3cc(OC)ccc3OC)cccc2c1=O | 18% | -5 | u | 0%
CCN1C(=O)/C(=C\C(=O)c2cccs2)c2cc(Br)ccc21 | -20% | -66* | -4% | 2%
O=C(CNC(=O)c1ccccc1Br)N/N=C\c1cc([N+](=O)[O-])cc(Br)c1O | 0% | -67* | -5% | -4%
CCOc1cc(C(=O)Nc2ccc(NC(=O)c3cc4ccccc4o3)c(OC)c2)cc(OCC)c1OCC | x | x | x | -1%
COc1ccc(/C=N\NC(=O)c2ccccc2OC)cc1COc1c(F)c(F)c(F)c(F)c1F | -6%[15.4 µM] | -19 | 40µM* | -2%
CC(=O)c1ccc(NC(=O)Nc2ccc3c(c2)N(C)C(=O)CS3)cc1 | u | -70* | 35µM* | 1%
SMILES | gsp agonist | RXFP1 antag | gsp antagonist | RXFP1 agonist
CCC1CN(C(=O)Nc2cccc(OC)c2)c2ccccc2O1 (centres undefined) | x | -24 | x | 0%
CCOc1ccc(/C=C2\SC(=S)N(NS(=O)(=O)c3ccccc3)C2=O)cc1OC | -5% | -6 | -28% | -4%
C=CC[n+]1c(-c2ccc(C)cc2)csc1Nc1c(C)n(C)n(-c2ccccc2)c1=O | 0%[15.4 µM] | u | -6% | 4%
Cc1ccc(-c2c(C)sc(NC(=O)C3C4CCC(O4)C3C(=O)O)c2C(=O)OC(C)C)cc1 (centres undefined) | 26% | -12 | -11% | 6%
Cc1ccc(-n2cc3c(-c4cccc(Br)c4)nnc(C)c3n2)cc1 | u | -12 | -21% | 2%
CCCCCCCCC(=O)N/N=C/c1ccccn1 | 24% | -19 | -1% | -1%
COc1ccc(NC(=O)CCc2c(C)nc3nc(CNC(=O)OC(C)(C)C)nn3c2C)cc1OC | x | 0 | x | -1%
CCc1cc2c(cc3c(=O)n(CCCC(=O)NCc4cccc(Br)c4)ncn32)s1 | x | -6 | x | u
CC1(C)COCN1S(=O)(=O)c1ccc(C(=O)Nc2nnc(-c3ccc(Cl)s3)o2)cc1 | -1% | -12 | 32µM* | 0%
O=C(CS(=O)Cc1ccco1)NC/C=C\COc1cc(CN2CCCCC2)ccn1 (centres undefined) | x | -12 | x | x
CC[C@H](C)NC(=O)CCCCCn1c(=S)[nH]c2c([nH]c3ccc(OC)cc32)c1=O | 30% | -80* | 2% | 5%
Cc1cc(C)cc(NS(=O)(=O)c2ccc3c(c2)c(=O)n(C)c(=O)n3C)c1 | 25µM* | 7 | 1% | 26%
O=C1Cc2cc(S(=O)(=O)N3CCN(c4ccccc4)CC3)ccc2N1 | -104% | 11 | -3% | 5%
CC(C)N(Cc1ccccc1)C(=O)COC(=O)c1cc(S(=O)(=O)N(C)C)ccc1N1CCCC1 | 6% | -75* | -15% | x
Cc1ccccc1-c1cc(C(=O)Nc2sc(C(=O)OC(C)C)c(C)c2C#N)c2ccccc2n1 | -28% | -65* | 11µM* | 1%
Cc1nc2ccccc2n1CC(O)COc1ccc(C(=O)O)cc1 (centres undefined) | x | 1 | x | -1%
CCOc1ncccc1C(=O)OC(C)C(=O)NC(=O)NC1CCCCC1 (centres undefined) | 6.3µM* | -14 | 7% | -1%
Cc1ccc(C)c(N2CCN(C(=O)C3CCN(c4nc(C)cc(C)n4)CC3)CC2)c1 | -36% | -1 | 35µM* | 0%
CCOC(=O)c1cc(-c2ccc(C)cc2)n(CCC(=O)Nc2ccc(C(C)C)cc2)c1C | x | x | x | 0%
CCC(NC(=O)Nc1nnc(C(F)(F)F)s1)(C(F)(F)F)C(F)(F)F | 0% | -2 | 4.5µM* | 1%
CC(C)c1ccc(NS(=O)(=O)c2ccc3nc(-c4ccccc4)[nH]c3c2)cc1 | x | -69* | x | 1%
O=C(COc1ccccc1F)Nc1cc(S(=O)(=O)Nc2cccc(Cl)c2)ccc1O | 30% | 4 | 35µM* | -3%
OC(COC(c1ccccc1)c1ccccc1)CN1CCc2ccccc2C1 (centres undefined) | -21% | -18 | -3% | 0%
Cc1cc(C)n2nc(C(=O)N3CCN(c4ccc([N+](=O)[O-])cc4)CC3)nc2n1 | 26% | x | 11µM* | 24%
O=C(Cc1ccc(Cl)cc1)N/N=C/c1cccc(O)c1 | 0% | 10 | 50µM* | 1%
SMILES | gsp agonist | RXFP1 antag | gsp antagonist | RXFP1 agonist
CCN1CCN(Cc2c(O)ccc3c(C)cc(=O)oc23)CC1 | 7% | 0 | 6% | 14%
Cc1cc(-c2ccc(S(=O)(=O)NCc3ccc(Cl)cc3)cc2)on1 | 8% | 0 | x | x
CCOc1ccc(NC(=O)Nc2ccc3c(c2)N(C)C(=O)CS3)cc1 | -41% | x | -21% | -2%
CCn1c(/C=N/c2nc3ccccc3n2C)nc2ccccc21 | 6% | 12 | 6% | 0%
O=C(NCc1ccccc1)C1CCN(S(=O)(=O)Cc2ccccc2)CC1 | x | -6 | x | 9%
CN(C)c1nc(=NCc2cccs2)ss1 | 14% | -20 | -7% | x
Cc1ccccc1-c1nc(CS(=O)(=O)CC(=O)NC2CC2)c(C)o1 | 4% | -78* | 1% | 0%
CC(=O)Nc1ccc(NC(=O)CSc2nnc3ccc(-c4ccccn4)nn23)cc1 | 11%[15.4 µM] | -106* | 0% | 4%
CCOc1ccc(CCNC(=O)c2ccc(CSCc3ccccc3C)o2)cc1OCC | x | -32 | x | 4%
O=C(C#Cc1ccccc1)c1ccccc1 | u | -107* | x | x
